# Screening results from PubChem BioAssay.
# Autofluor counter: flagged as autofluorescent in microsphere protease counterscreen | 360,000 compounds, 3.1% hits | compound autofluorescence counterscreen, microsphere flow cytometry; stronger effect = higher value | fluorescence intensity (no concentration beside the values) | AID 624483; in the data active = fluorescence intensity above about 16000; inconclusive = no clear call, values can overlap the other calls
# Anthrax LF inh2: blocks Bacillus anthracis lethal factor protease; inhibition, % at 10 µM; multiplex microsphere protease cleavage assay, LF; AID 588501; 360,000 compounds, 0.12% hits; P15917
# MazEF act: increases E. coli MazEF RNase cleavage of RNA; activation, % at 20 µM; P0AE70; FAM/BHQ RNA-DNA oligo cleavage fluorescence, 5 h; AID 504720; 350,000 compounds, 0.32% hits; in the data active = activation above about 50%
# BoNT-F LC inh: blocks Botulinum neurotoxin F light chain protease; inhibition, % at 10 µM; Multiplex microsphere protease cleavage assay, flow cytometry; 360,000 compounds, 0.22% hits; in the data active = inhibition above about 35%, passing the limit was not always enough; inconclusive = no clear call, values can overlap the other calls
# BoNT-A LC inh2: BoNT A light chain protease inhibition; 360,000 compounds, 0.17% hits; multiplex microsphere protease substrate cleavage, flow cytometry; inhibition, % at 10 µM
# Hits are given with their value; 0 = inactive; ? = inconclusive; - = no result given. Rows were chosen to be rich in hits. Some 3.7% of all compounds tested hit in one or more screens of this group. Rule as the data show it, unless noted: active = inhibition above about 30%; inconclusive = no clear call, values can overlap the other calls; inactive = below that.
SMILES,Autofluor counter,Anthrax LF inh2,MazEF act,BoNT-F LC inh,BoNT-A LC inh2
Cc1ccc(NC(=O)CS(=O)CC(=O)Nc2ccccc2-c2ccc(C)o2)cc1 (centres undefined),0,0,300,0,0
Cc1ccc(C)c(Cn2cnc3c(nnn3-c3ccc(F)cc3)c2=O)c1,16844,0,0,0,0
N#Cc1ccccc1C[C@H](N)C(=O)NC[C@H]1O[C@@H](n2ccc(N)nc2=O)[C@H](O)[C@@H]1O,0,0,0,0,0
CCCN1CCc2c(sc(NC(=S)NC(=O)c3ccccc3)c2C#N)C1,0,0,0,0,58
COc1ccc(NC(=S)Nc2cc(-c3ccccc3)[nH]n2)cc1Cl,0,0,0,0,0
O=C(CCn1nnc2ccccc21)Nc1nnc(COc2ccc(F)cc2)s1,21872,0,0,0,?
Cc1cc2[nH]c(=O)c(=O)[nH]c2cc1S(=O)(=O)NCc1ccc(Cl)cc1,0,0,0,0,0
CCC1NC(=O)c2cc3ccccc3cc2-n2c1nc1ccc(OC)cc1c2=O (centres undefined),0,0,0,0,0
O=C(COC(=O)C1CCN(c2ccc(C(F)(F)F)cn2)CC1)Nc1ccc(F)cc1[N+](=O)[O-],?,0,0,0,0
CC1(C2CC2)NC(=O)N(CC(=O)Nc2ccccc2F)C1=O (centres undefined),0,0,0,0,0
C=CCOc1nc2c(c(=O)n(C)c(=O)n2C)n1Cc1ccc(Cl)cc1,0,0,0,0,0
CCCCCCn1c(=O)[nH]c2c(c1=O)CCC2,0,0,0,0,0
O=C(CSc1ncn[nH]1)Nc1ccccc1Sc1ccccc1,23235,0,0,0,?
O=C(c1cc2ccccc2oc1=O)N1CCOCC1,0,0,0,0,0
Cc1ccc(=O)n(C(C(=O)NCc2ccco2)C(=O)c2ccc(F)cc2)c1 (centres undefined),22339,0,0,0,0
CCOCCCNS(=O)(=O)c1ccccc1,20142,0,0,0,0
CC(C)N1C2OC(C3OC4C(O3)N(C(C)C)S(=O)(=O)N4C(C)C)OC2N(C(C)C)S1(=O)=O (centres undefined),23341,0,0,0,0
COCCCNC(=O)c1c(NC(=O)c2ccccc2Cl)n(Cc2ccccc2)c2nc3ccccc3nc12,18554,0,0,0,?
O=C(Cn1c(C(=O)NCCCN2CCOCC2)cc2sccc21)c1ccccc1,24194,0,0,0,0
CN1CCN(CCC(=O)Nc2ccc(OCc3ccccc3)cc2)CC1,0,0,0,0,0
O=C1NC(=O)N(CCC2=CCCCC2)C(=O)/C1=C/c1cccs1,0,?,0,37,0
COc1ccc(OC)c(NC(=O)c2ccc(S(=O)(=O)N3CCN(C)CC3)cc2)c1,22427,0,0,0,0
CCN1C(=O)[C@H]2[C@@H](c3ccc(-c4ccc5c(c4)OCO5)cc3)N3CCC[C@@]3(C(=O)OC)[C@H]2C1=O,0,0,0,0,0
COC(=O)Cn1c(=NC(=O)c2cc(-c3cccs3)nc3ccccc23)sc2cc(S(N)(=O)=O)ccc21,0,0,0,0,38
O=S(=O)(Nc1ccc(S(=O)(=O)Nc2nccs2)cc1)c1ccc(Br)cc1,0,0,0,0,0
SMILES,Autofluor counter,Anthrax LF inh2,MazEF act,BoNT-F LC inh,BoNT-A LC inh2
CCOC(=O)CC(NC(=O)C(CC)c1ccccc1)c1ccccc1Cl (centres undefined),0,0,0,0,0
Cc1ccc(S(=O)(=O)NCC(=O)OCC(=O)N2CC(=O)Nc3ccccc32)cc1,0,0,0,0,0
CCOC(=O)COc1ccccc1-c1ccno1,21115,0,0,0,?
CCCCOC(=O)C1=C(C)Nc2ncnn2C1c1cccc(OC)c1 (centres undefined),23328,0,0,0,0
COc1ccc(S(=O)(=O)CCC(=O)NCCc2ccc(C)cc2)cc1,16185,0,0,0,0
NC(=O)C1(N2CCCCC2)CCN(Cc2ccc(F)cc2)CC1,21961,0,0,0,0
CC1(C)CC(NS(=O)(=O)c2ccc(S(=O)(=O)N3CCOCC3)cc2)CCO1 (centres undefined),19550,0,0,0,0
O=C(CCNS(=O)(=O)c1ccc(Br)s1)NC1CCCC1,24053,0,0,0,0
O=C1Cc2ccccc2C(c2ccccc2)N1 (centres undefined),0,0,0,0,0
CSc1nc2ccccc2n1C(=O)Oc1ccccc1,20058,0,0,0,0
O=C(CCSCCc1ccccn1)Nc1ccc(Br)cn1,23488,0,0,0,0
CC(=O)Nc1cc(Cl)c(N=Cc2ccc(O)cc2O)cc1Cl,0,0,106,0,0
CC12CCC(=O)N1C(C(=O)OCC(=O)Nc1ccc(Cl)c(Cl)c1)CS2 (centres undefined),0,0,0,0,0
O=C(Nc1ccc(Cl)c(Cl)c1)Nc1ccc(N2CCCC2)c(S(=O)(=O)Nc2ccccc2Cl)c1,0,0,0,0,0
COc1ccccc1CN1CC(C(=O)NCc2cc(F)ccc2C)CCC1=O (centres undefined),0,0,0,0,0
COc1ccc([N+](=O)[O-])c(O)c1C(C)=O,0,0,0,0,0
CC(C)N1CCc2c(sc(N)c2C#N)C1,19341,0,0,0,0
Cc1nnc(SCC(=O)Nc2nccs2)s1,20118,0,0,0,0
Cc1nc2ccccc2c2nc(NC(=O)Cc3ccccc3)nn12,17263,0,0,0,?
CCOC(=O)c1cnc(-n2nc(C)cc2C)nc1N(CC)CC,18780,0,0,0,?
COc1cccc(N2CC(C(=O)OC(C)C(=O)c3ccccc3)CC2=O)c1 (centres undefined),22234,0,0,0,?
FC(F)(F)c1cnc(/C=C/Nc2ccccc2Cl)c(Cl)c1,22771,0,0,0,0
Cc1ccc(-n2c(SCC(N)=O)nnc2-c2ccc(S(=O)(=O)N3CCCCC3)cc2)c(C)c1,16453,0,0,0,0
CCc1ccc(NC(=O)N(CCN2CCOCC2)Cc2ccc3c(c2)CCCN3CC)cc1,0,0,0,0,0
Cc1ccc(CNS(=O)(=O)c2c(C(=O)N3CCCCCC3)c(C)n(C)c2C)cc1,0,0,0,0,0
SMILES,Autofluor counter,Anthrax LF inh2,MazEF act,BoNT-F LC inh,BoNT-A LC inh2
COC(=O)c1ccccc1NC(=O)CN(C)Cc1ccccc1,0,0,0,0,0
CCC(CC)NC(=O)c1ccc2c(c1)OCCO2,23941,0,0,0,0
CCOC(=O)CSc1nc(C)cc(C)n1,0,0,0,0,0
CC(NC(=O)OCc1ccccc1)C(=O)NCC1CCCO1 (centres undefined),22834,0,0,0,0
CSc1nnc(-c2nnc(SC)n2-c2ccccc2)n1-c1ccccc1,16237,0,0,0,0
CCCc1nc(SCC(=O)Nc2nccs2)c2ccccc2n1,0,0,0,0,0
O=C(NNC(=O)c1ccccc1O)c1cc2ccccc2o1,0,0,0,0,0
CC(NC(=O)CCNC(=O)c1ccc(C(C)(C)C)cc1)c1ccccc1 (centres undefined),0,0,0,0,0
CCC(=O)N1CCCC1(C)C(=O)Nc1ccc2scnc2c1 (centres undefined),0,0,-,0,0
CCOC(=O)CC(/C(C)=N\O)c1ccccc1 (centres undefined),21192,0,0,0,0
Cc1ccc(S(=O)(=O)NCCOc2cc(C)ccc2C)cc1,0,0,0,0,0
